# From the supplement of paper PMC6555819
# Columns and labels:
# Experiment in all cases: PBM binding z-score (relative to random genomic background probes); higher = stronger binding; sequences stand for … in GC…GCGATTGACAGCGTAGAATGAAGG
# [1] = test system: RARb homodimer (NR concentration 270 nM)
# Outline: (§1)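 Random background probes are the reference for binding z-scores. These scores derive from regression-normalized fluorescence on custom Agilent 4×180K protein-binding microarrays incubated 1 h with ligand-free nuclear receptor dimers. Binding was detected with antibodies against each partner (one per run).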
# [2] = test system: RARg:RXRa (NR concentration 270 nM, RXRa partner concentration 90 nM)
# Outline: as §1
# [3] = test system: RARg homodimer (NR concentration 270 nM)
# Outline: as §1
# [4] = test system: RXRa DBDmut IVT, anti-RXR (DBD mutation: RXRa K156A/R161A, NR concentration 90 nM)
# Outline: as §1
# [5] = test system: RXRa homodimer (NR concentration 180 nM)
# Outline: as §1
# [6] = test system: THRa:RXRa (NR concentration 90 nM, RXRa partner concentration 90 nM)
# Outline: as §1
# [7] = test system: THRa homodimer (NR concentration 90 nM)
# Outline: as §1
# [8] = test system: VDR homodimer (NR concentration 270 nM)
# Outline: as §1
sequence,measurement,setting,value
AGAATGAGGTTATTAAGATCAGGGAATTGCGGTC,PBM binding z-score,[1],1.05
same,PBM binding z-score,[2],1.17
same,PBM binding z-score,[3],0.93
same,PBM binding z-score,[4],1.91
same,PBM binding z-score,[5],1.89
same,PBM binding z-score,[6],2.18
same,PBM binding z-score,[7],0.599
same,PBM binding z-score,[8],0.931
AATACAGGGTCACTAGGCCAGAGGAGGTACGAAT,PBM binding z-score,[1],3.25
same,PBM binding z-score,[2],5.14
same,PBM binding z-score,[3],5.04
same,PBM binding z-score,[4],2.54
same,PBM binding z-score,[5],5.66
same,PBM binding z-score,[6],3.34
same,PBM binding z-score,[7],1.54
same,PBM binding z-score,[8],2.73
CCTTCTGGGCCAAAGGTCATTGATTCCAATGCTC,PBM binding z-score,[1],4.44
same,PBM binding z-score,[2],5.8
same,PBM binding z-score,[3],4.73
same,PBM binding z-score,[4],1.41
same,PBM binding z-score,[5],6.15
same,PBM binding z-score,[6],3.44
same,PBM binding z-score,[7],0.658
same,PBM binding z-score,[8],2.23
TAGCGTAGGTCATTCAGGGGCCAGTATAGAAAGC,PBM binding z-score,[1],3.37
same,PBM binding z-score,[2],6.52
same,PBM binding z-score,[3],5.07
same,PBM binding z-score,[4],1.79
same,PBM binding z-score,[5],3.93
same,PBM binding z-score,[6],3.56
same,PBM binding z-score,[7],-0.427
same,PBM binding z-score,[8],1.25
CCTTGCGGGTCACTCCAGGTTATAGCATCGGAGT,PBM binding z-score,[1],2.74
same,PBM binding z-score,[2],3.99
same,PBM binding z-score,[3],3.63
same,PBM binding z-score,[4],1.43
same,PBM binding z-score,[5],3.78
same,PBM binding z-score,[6],4.98
same,PBM binding z-score,[7],0.573
same,PBM binding z-score,[8],1.2
CCGAGTAGGTTATGGGGTATTCAGGCAACGGTGA,PBM binding z-score,[1],0.841
same,PBM binding z-score,[2],0.46
same,PBM binding z-score,[3],0.562
same,PBM binding z-score,[4],0.0146
same,PBM binding z-score,[5],0.873
same,PBM binding z-score,[6],0.963
same,PBM binding z-score,[7],1.05
same,PBM binding z-score,[8],0.274
CGAACTAGGTCATCCAGGACAGGGAATACATTGA,PBM binding z-score,[1],2.82
same,PBM binding z-score,[2],3.79
same,PBM binding z-score,[3],4.29
same,PBM binding z-score,[4],2.17
same,PBM binding z-score,[5],2.65
same,PBM binding z-score,[6],3.52
same,PBM binding z-score,[7],1.93
same,PBM binding z-score,[8],1.73
CTCGAAAGGTCGCTTGAGGTGAGTATACGGATAA,PBM binding z-score,[1],2.86
same,PBM binding z-score,[2],3.95
same,PBM binding z-score,[3],3.9
same,PBM binding z-score,[4],1.89
same,PBM binding z-score,[5],3.66
same,PBM binding z-score,[6],5.16
same,PBM binding z-score,[7],1.09
same,PBM binding z-score,[8],0.912
ACTATTAGTTGACTTAGGGCAACCTATACGACGC,PBM binding z-score,[1],0.929
same,PBM binding z-score,[2],0.744
same,PBM binding z-score,[3],1.05
same,PBM binding z-score,[4],0.811
same,PBM binding z-score,[5],0.654
same,PBM binding z-score,[6],1.72
same,PBM binding z-score,[7],0.279
same,PBM binding z-score,[8],0.34
ATATGTAGGTTAGCTGGGATCATTCAGACTAGGC,PBM binding z-score,[1],0.428
same,PBM binding z-score,[2],0.559
same,PBM binding z-score,[3],0.765
same,PBM binding z-score,[4],0.0124
same,PBM binding z-score,[5],0.95
same,PBM binding z-score,[6],1.95
same,PBM binding z-score,[7],-0.1
same,PBM binding z-score,[8],0.36
CCTACTGCGCCATTCAGAGGTCATTGATCATATG,PBM binding z-score,[1],3.92
same,PBM binding z-score,[2],3.36
same,PBM binding z-score,[3],2.53
same,PBM binding z-score,[4],1.73
same,PBM binding z-score,[5],3.92
same,PBM binding z-score,[6],3.37
same,PBM binding z-score,[7],2.07
same,PBM binding z-score,[8],3.47
CCTACTGGCCCATCAGGTCATTGATATCAACGTT,PBM binding z-score,[1],2.36
same,PBM binding z-score,[2],1.72
same,PBM binding z-score,[3],1.54
same,PBM binding z-score,[4],0.0636
same,PBM binding z-score,[5],1.13
same,PBM binding z-score,[6],3.29
same,PBM binding z-score,[7],3.04
same,PBM binding z-score,[8],1.9
CAACCTAGGTCAAGGTCAAAGTCGGTTTGTGCCA,PBM binding z-score,[1],5.28
same,PBM binding z-score,[2],6.18
same,PBM binding z-score,[3],6.82
same,PBM binding z-score,[4],2.98
same,PBM binding z-score,[5],6
same,PBM binding z-score,[6],4.3
same,PBM binding z-score,[7],3.92
same,PBM binding z-score,[8],4.12
CGAACGAGGGCATAAGTTGATAGCAAATGCCGAT,PBM binding z-score,[1],0.864
same,PBM binding z-score,[2],1.23
same,PBM binding z-score,[3],1.25
same,PBM binding z-score,[4],2.53
same,PBM binding z-score,[5],0.665
same,PBM binding z-score,[6],0.587
same,PBM binding z-score,[7],-0.473
same,PBM binding z-score,[8],1.04
ATCTCTAGGTAAAAGTTCAGTTAATCCCGAGGAT,PBM binding z-score,[1],2.52
same,PBM binding z-score,[2],2.1
same,PBM binding z-score,[3],2.04
same,PBM binding z-score,[4],0.885
same,PBM binding z-score,[5],1.63
same,PBM binding z-score,[6],1.61
same,PBM binding z-score,[7],0.805
same,PBM binding z-score,[8],2.12
AGAACGAGGGGACGCTGAGTTGATAGCAGAGTAG,PBM binding z-score,[1],0.0721
same,PBM binding z-score,[2],0.0507
same,PBM binding z-score,[3],0.265
same,PBM binding z-score,[4],0.401
same,PBM binding z-score,[5],-0.0794
same,PBM binding z-score,[6],0.202
same,PBM binding z-score,[7],-0.233
same,PBM binding z-score,[8],1.16
AACTCTAGGTAACAAGTTCAGTGAAAGAGAGGAC,PBM binding z-score,[1],1.66
same,PBM binding z-score,[2],1.03
same,PBM binding z-score,[3],1.2
same,PBM binding z-score,[4],1.13
same,PBM binding z-score,[5],0.731
same,PBM binding z-score,[6],1.4
same,PBM binding z-score,[7],0.448
same,PBM binding z-score,[8],2.39
ATCTCTAGGTAAGACTCAGTTCAGAGAAGAACGC,PBM binding z-score,[1],0.397
same,PBM binding z-score,[2],0.254
same,PBM binding z-score,[3],0.549
same,PBM binding z-score,[4],0.3
same,PBM binding z-score,[5],-0.0317
same,PBM binding z-score,[6],0.761
same,PBM binding z-score,[7],0.645
same,PBM binding z-score,[8],1.12
GGAACGAGGGCATTCGAGTTGCTAGCATGGCGAT,PBM binding z-score,[1],0.541
same,PBM binding z-score,[2],0.857
same,PBM binding z-score,[3],1.12
same,PBM binding z-score,[4],2.88
same,PBM binding z-score,[5],0.425
same,PBM binding z-score,[6],2.25
same,PBM binding z-score,[7],-0.87
same,PBM binding z-score,[8],2.87
TCATATAGGTAAACAGGTGAAATTCCGTAAGTTA,PBM binding z-score,[1],0.605
same,PBM binding z-score,[2],0.589
same,PBM binding z-score,[3],0.48
same,PBM binding z-score,[4],1.58
same,PBM binding z-score,[5],1.07
same,PBM binding z-score,[6],0.752
same,PBM binding z-score,[7],0.651
same,PBM binding z-score,[8],0.614
CGAACTAGGTCAGAACAGGACACTGAAGGATGAT,PBM binding z-score,[1],2.12
same,PBM binding z-score,[2],2.35
same,PBM binding z-score,[3],3.35
same,PBM binding z-score,[4],0.629
same,PBM binding z-score,[5],1.37
same,PBM binding z-score,[6],4.03
same,PBM binding z-score,[7],0.473
same,PBM binding z-score,[8],0.123
CAAACTAGGTCAAAAGTCAAAGTCGAGCCAACCA,PBM binding z-score,[1],2.64
same,PBM binding z-score,[2],4.67
same,PBM binding z-score,[3],4.23
same,PBM binding z-score,[4],1.61
same,PBM binding z-score,[5],5.2
same,PBM binding z-score,[6],2.55
same,PBM binding z-score,[7],0.407
same,PBM binding z-score,[8],0.387
ACAGACAGGTGAGGAAGGTAACTCAGGCTATCAT,PBM binding z-score,[1],0.672
same,PBM binding z-score,[2],0.425
same,PBM binding z-score,[3],0.577
same,PBM binding z-score,[4],-0.639
same,PBM binding z-score,[5],0.267
same,PBM binding z-score,[6],0.957
same,PBM binding z-score,[7],0.208
same,PBM binding z-score,[8],-0.55
TCGAGTAGGTTAGTCGGGGCACTCAGCCAACATA,PBM binding z-score,[1],0.461
same,PBM binding z-score,[2],0.0814
same,PBM binding z-score,[3],-0.0518
same,PBM binding z-score,[4],0.105
same,PBM binding z-score,[5],0.249
same,PBM binding z-score,[6],1.35
same,PBM binding z-score,[7],-0.252
same,PBM binding z-score,[8],0.195
TGAATGAGGTTAAAGATCAGGAAACGTGGCGTCG,PBM binding z-score,[1],0.6
same,PBM binding z-score,[2],2.53
same,PBM binding z-score,[3],1.23
same,PBM binding z-score,[4],1.25
same,PBM binding z-score,[5],3.88
same,PBM binding z-score,[6],2.41
same,PBM binding z-score,[7],0.21
same,PBM binding z-score,[8],0.62
TCGAGTAGGTTAGTCGGGGCATTCAGCCAACATA,PBM binding z-score,[1],0.309
same,PBM binding z-score,[2],-0.257
same,PBM binding z-score,[3],-0.115
same,PBM binding z-score,[4],0.217
same,PBM binding z-score,[5],-0.227
same,PBM binding z-score,[6],0.885
same,PBM binding z-score,[7],-0.0985
same,PBM binding z-score,[8],0.0153
TCATATAGGCAATACAGGTGAAAGTCGGCATCTA,PBM binding z-score,[1],0.329
same,PBM binding z-score,[2],0.188
same,PBM binding z-score,[3],0.134
same,PBM binding z-score,[4],1.25
same,PBM binding z-score,[5],0.668
same,PBM binding z-score,[6],0.629
same,PBM binding z-score,[7],-0.127
same,PBM binding z-score,[8],-0.277
CCAGACAGGTGAGGAGGTAACTCAGCCTCGATTA,PBM binding z-score,[1],0.852
same,PBM binding z-score,[2],0.397
same,PBM binding z-score,[3],0.304
same,PBM binding z-score,[4],-0.0213
same,PBM binding z-score,[5],0.216
same,PBM binding z-score,[6],0.684
same,PBM binding z-score,[7],0.59
same,PBM binding z-score,[8],0.177
TAGACTAGGTCATGGGCCAGTATACCACGCGAAC,PBM binding z-score,[1],2.68
same,PBM binding z-score,[2],3.79
same,PBM binding z-score,[3],4.47
same,PBM binding z-score,[4],-0.0129
same,PBM binding z-score,[5],2.96
same,PBM binding z-score,[6],2.73
same,PBM binding z-score,[7],0.989
same,PBM binding z-score,[8],0.435
